The supplement of paper PMC11732987, “Enantioselective OTUD7B fragment discovery through chemoproteomics screening and high-throughput optimisation” (Communications Chemistry, 2025)

Assays:
Experiment in all cases: log2 ratio of Biotin-Ahx-Ub-VS probe labelling (fragment/DMSO); higher = less target engagement (more negative = stronger competition), active = hit call of the paper (q ≤ 0.05, log2 ratio ≤ -1)
Details in all cases: compound concentration: 200 uM; treatment time: 3 h
USP42 = target: T1, USP42 (UniProt Q9H9J4)
T1 sequence (whole entry): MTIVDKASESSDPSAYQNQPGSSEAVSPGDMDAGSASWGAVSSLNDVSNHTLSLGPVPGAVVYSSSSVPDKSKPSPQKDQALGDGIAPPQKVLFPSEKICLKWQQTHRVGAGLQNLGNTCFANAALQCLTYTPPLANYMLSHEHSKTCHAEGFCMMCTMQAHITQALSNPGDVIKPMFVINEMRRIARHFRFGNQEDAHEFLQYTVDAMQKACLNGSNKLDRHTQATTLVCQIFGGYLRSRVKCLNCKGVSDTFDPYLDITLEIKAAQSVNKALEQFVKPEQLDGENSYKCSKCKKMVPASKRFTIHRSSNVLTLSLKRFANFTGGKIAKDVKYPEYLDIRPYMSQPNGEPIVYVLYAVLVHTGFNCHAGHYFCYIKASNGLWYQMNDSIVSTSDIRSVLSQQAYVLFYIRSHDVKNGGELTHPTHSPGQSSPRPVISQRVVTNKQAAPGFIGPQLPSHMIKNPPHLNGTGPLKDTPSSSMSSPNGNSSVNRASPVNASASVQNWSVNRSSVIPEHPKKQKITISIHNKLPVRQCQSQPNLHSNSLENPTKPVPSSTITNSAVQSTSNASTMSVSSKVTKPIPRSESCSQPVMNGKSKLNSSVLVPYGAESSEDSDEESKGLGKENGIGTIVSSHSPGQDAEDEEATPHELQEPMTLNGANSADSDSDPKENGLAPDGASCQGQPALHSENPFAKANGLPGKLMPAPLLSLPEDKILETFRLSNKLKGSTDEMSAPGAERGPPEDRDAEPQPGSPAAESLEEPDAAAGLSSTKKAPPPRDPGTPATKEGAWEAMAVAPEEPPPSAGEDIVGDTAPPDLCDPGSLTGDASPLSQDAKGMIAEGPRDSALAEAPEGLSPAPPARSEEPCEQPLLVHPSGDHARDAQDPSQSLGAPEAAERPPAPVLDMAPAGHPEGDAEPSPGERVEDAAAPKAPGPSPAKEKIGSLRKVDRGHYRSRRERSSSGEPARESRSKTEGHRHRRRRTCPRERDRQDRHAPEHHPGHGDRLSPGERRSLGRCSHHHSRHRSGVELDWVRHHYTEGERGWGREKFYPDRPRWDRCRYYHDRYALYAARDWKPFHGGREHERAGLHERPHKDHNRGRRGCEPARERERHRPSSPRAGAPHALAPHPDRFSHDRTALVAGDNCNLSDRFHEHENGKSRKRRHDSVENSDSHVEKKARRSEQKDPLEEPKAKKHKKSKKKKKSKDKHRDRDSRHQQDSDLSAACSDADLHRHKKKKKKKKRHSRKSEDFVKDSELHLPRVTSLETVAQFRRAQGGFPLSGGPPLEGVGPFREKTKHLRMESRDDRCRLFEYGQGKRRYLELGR
In short: (§1)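 Values give the average log2 ratio of fragment to vehicle, assessed by unpaired t-test on global-median-normalised Spectronaut label-free quantities. Proteins needed ≥2 unique peptides. HEK293T lysate (495 µg per sample) was treated in triplicate with fragment at 200 µM or vehicle for 3 h and then with Biotin-Ahx-Ub-VS at 0.5 µM final for 1 h. Labelled DUBs were NeutrAvidin-enriched, digested and run by diaPASEF LC-MS/MS.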

USP46 = USP46 (UniProt P62068)
In short: as §1

USP47 = target: T2, USP47 (UniProt Q96K76)
T2 sequence (whole entry): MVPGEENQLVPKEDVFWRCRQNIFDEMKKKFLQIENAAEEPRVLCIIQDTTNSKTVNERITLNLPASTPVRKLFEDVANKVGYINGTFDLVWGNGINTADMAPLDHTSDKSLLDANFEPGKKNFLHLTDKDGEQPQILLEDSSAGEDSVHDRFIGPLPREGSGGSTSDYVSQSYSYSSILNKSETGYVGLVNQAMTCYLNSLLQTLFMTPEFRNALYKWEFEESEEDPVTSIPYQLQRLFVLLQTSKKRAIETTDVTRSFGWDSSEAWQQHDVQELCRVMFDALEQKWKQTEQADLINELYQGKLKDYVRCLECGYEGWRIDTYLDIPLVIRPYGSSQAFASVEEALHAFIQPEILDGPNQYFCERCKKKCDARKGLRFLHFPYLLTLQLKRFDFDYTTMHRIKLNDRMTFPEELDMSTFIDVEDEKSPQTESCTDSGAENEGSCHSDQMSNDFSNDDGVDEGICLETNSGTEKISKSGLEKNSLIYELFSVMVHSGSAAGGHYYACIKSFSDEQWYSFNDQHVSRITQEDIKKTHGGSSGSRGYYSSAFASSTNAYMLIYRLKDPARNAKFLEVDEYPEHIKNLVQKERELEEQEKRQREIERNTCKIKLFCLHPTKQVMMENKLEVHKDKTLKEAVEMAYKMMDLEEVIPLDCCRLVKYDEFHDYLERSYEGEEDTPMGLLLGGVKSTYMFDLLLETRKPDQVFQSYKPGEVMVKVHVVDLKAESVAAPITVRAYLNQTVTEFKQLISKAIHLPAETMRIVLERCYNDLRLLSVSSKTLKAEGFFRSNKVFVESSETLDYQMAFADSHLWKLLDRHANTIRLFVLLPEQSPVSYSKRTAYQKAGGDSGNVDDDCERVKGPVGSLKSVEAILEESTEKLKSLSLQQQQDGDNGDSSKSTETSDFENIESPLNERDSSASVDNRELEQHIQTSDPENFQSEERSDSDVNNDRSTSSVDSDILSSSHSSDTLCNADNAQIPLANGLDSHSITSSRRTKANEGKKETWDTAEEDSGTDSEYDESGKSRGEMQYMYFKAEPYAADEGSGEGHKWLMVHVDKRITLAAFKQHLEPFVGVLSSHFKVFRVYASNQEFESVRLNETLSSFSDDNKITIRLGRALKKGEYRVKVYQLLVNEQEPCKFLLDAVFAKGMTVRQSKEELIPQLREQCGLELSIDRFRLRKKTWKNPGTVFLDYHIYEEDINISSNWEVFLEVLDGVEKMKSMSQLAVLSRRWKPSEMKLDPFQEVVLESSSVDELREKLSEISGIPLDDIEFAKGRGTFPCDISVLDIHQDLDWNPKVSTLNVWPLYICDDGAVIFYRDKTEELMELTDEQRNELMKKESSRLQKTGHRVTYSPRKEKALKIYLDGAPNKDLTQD
In short: as §1

USP48 = target: T3, USP48 (UniProt Q86UV5)
T3 sequence (whole entry): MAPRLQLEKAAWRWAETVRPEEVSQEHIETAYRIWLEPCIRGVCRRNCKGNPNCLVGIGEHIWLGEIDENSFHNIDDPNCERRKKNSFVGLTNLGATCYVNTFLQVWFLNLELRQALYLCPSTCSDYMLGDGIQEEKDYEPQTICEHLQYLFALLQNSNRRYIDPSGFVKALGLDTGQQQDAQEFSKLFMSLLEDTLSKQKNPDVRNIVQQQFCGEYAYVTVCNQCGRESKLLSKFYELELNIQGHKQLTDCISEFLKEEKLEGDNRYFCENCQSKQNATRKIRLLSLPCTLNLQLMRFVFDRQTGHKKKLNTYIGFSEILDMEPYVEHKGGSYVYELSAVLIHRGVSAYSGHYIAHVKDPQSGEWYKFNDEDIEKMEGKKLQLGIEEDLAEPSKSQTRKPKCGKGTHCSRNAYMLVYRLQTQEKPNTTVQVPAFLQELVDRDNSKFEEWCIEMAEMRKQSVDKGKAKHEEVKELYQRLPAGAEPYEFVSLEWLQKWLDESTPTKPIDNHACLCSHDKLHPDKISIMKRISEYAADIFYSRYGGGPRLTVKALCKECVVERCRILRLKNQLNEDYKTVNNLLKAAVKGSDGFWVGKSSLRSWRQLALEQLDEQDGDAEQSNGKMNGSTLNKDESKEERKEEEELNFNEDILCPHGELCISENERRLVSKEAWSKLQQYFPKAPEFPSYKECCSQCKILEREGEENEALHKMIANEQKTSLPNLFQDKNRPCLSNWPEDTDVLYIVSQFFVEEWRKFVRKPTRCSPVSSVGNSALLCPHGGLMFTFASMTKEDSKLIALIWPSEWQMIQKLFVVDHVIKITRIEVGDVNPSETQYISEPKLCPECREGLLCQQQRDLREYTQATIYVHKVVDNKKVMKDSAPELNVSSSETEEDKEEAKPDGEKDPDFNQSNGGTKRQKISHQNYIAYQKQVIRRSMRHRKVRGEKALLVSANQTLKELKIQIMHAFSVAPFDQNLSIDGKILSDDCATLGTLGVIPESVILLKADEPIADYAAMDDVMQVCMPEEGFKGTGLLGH
In short: as §1

USP5 = target: T4, USP5 (UniProt P45974)
T4 sequence (whole entry): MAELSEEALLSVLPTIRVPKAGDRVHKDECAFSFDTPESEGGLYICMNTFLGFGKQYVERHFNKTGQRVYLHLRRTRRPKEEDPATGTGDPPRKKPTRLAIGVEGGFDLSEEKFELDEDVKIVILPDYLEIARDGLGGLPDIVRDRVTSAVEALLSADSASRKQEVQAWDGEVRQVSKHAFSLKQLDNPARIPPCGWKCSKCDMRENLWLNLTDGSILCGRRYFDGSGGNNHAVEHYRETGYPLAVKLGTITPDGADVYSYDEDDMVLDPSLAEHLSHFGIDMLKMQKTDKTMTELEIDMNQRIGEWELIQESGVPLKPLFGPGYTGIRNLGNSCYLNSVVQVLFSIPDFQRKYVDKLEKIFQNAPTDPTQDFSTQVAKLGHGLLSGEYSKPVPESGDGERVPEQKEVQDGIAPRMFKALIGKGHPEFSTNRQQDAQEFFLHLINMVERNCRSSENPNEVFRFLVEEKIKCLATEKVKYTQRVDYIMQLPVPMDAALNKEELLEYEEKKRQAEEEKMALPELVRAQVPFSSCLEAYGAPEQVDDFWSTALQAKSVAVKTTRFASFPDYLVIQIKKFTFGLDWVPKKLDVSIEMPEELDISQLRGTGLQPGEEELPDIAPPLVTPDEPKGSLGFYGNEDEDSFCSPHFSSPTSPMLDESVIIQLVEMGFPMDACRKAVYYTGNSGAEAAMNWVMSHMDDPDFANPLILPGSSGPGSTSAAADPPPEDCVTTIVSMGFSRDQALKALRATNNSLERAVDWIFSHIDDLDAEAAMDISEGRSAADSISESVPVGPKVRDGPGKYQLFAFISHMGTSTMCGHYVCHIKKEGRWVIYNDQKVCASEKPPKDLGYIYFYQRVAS
In short: as §1

USP54 = USP54 (UniProt Q70EL1)
In short: as §1

USP7 = USP7 (UniProt Q93009)
In short: as §1

USP8 = target: T5, USP8 (UniProt P40818)
T5 sequence (whole entry): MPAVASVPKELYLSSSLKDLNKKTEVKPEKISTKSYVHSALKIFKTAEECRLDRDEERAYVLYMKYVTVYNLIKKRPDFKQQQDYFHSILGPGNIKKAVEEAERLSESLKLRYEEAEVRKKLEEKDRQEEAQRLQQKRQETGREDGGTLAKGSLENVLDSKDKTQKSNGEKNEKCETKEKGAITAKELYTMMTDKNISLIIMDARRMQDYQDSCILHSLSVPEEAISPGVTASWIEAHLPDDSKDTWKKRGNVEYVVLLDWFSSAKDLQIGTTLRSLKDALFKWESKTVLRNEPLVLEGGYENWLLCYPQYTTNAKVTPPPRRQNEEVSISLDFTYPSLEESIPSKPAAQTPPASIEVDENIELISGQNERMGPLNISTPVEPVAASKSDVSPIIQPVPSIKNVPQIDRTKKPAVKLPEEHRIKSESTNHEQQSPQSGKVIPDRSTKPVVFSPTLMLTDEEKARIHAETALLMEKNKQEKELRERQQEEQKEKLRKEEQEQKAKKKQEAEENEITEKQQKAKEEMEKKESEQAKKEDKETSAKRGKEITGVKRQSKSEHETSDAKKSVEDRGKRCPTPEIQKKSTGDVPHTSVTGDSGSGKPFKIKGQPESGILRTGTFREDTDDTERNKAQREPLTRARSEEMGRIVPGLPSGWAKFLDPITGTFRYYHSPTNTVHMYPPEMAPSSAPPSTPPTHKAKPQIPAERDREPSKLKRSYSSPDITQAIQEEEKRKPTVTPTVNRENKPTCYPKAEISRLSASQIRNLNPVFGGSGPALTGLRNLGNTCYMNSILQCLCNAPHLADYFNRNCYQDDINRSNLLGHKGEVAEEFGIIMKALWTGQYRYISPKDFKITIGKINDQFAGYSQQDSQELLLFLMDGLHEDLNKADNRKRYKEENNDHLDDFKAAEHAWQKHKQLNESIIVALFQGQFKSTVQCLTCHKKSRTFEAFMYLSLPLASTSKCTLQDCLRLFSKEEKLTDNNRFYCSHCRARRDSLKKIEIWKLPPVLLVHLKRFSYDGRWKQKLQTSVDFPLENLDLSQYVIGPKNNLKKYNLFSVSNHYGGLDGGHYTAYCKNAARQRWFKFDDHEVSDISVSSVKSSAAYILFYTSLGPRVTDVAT
In short: as §1

USP9X = USP9X (UniProt Q93008)
In short: as §1

UniProt O00487 = target: UniProt O00487
In short: as §1

Measured: log2 ratio of Biotin-Ahx-Ub-VS probe labelling

Sequence of USP9X (Q93008 whole entry): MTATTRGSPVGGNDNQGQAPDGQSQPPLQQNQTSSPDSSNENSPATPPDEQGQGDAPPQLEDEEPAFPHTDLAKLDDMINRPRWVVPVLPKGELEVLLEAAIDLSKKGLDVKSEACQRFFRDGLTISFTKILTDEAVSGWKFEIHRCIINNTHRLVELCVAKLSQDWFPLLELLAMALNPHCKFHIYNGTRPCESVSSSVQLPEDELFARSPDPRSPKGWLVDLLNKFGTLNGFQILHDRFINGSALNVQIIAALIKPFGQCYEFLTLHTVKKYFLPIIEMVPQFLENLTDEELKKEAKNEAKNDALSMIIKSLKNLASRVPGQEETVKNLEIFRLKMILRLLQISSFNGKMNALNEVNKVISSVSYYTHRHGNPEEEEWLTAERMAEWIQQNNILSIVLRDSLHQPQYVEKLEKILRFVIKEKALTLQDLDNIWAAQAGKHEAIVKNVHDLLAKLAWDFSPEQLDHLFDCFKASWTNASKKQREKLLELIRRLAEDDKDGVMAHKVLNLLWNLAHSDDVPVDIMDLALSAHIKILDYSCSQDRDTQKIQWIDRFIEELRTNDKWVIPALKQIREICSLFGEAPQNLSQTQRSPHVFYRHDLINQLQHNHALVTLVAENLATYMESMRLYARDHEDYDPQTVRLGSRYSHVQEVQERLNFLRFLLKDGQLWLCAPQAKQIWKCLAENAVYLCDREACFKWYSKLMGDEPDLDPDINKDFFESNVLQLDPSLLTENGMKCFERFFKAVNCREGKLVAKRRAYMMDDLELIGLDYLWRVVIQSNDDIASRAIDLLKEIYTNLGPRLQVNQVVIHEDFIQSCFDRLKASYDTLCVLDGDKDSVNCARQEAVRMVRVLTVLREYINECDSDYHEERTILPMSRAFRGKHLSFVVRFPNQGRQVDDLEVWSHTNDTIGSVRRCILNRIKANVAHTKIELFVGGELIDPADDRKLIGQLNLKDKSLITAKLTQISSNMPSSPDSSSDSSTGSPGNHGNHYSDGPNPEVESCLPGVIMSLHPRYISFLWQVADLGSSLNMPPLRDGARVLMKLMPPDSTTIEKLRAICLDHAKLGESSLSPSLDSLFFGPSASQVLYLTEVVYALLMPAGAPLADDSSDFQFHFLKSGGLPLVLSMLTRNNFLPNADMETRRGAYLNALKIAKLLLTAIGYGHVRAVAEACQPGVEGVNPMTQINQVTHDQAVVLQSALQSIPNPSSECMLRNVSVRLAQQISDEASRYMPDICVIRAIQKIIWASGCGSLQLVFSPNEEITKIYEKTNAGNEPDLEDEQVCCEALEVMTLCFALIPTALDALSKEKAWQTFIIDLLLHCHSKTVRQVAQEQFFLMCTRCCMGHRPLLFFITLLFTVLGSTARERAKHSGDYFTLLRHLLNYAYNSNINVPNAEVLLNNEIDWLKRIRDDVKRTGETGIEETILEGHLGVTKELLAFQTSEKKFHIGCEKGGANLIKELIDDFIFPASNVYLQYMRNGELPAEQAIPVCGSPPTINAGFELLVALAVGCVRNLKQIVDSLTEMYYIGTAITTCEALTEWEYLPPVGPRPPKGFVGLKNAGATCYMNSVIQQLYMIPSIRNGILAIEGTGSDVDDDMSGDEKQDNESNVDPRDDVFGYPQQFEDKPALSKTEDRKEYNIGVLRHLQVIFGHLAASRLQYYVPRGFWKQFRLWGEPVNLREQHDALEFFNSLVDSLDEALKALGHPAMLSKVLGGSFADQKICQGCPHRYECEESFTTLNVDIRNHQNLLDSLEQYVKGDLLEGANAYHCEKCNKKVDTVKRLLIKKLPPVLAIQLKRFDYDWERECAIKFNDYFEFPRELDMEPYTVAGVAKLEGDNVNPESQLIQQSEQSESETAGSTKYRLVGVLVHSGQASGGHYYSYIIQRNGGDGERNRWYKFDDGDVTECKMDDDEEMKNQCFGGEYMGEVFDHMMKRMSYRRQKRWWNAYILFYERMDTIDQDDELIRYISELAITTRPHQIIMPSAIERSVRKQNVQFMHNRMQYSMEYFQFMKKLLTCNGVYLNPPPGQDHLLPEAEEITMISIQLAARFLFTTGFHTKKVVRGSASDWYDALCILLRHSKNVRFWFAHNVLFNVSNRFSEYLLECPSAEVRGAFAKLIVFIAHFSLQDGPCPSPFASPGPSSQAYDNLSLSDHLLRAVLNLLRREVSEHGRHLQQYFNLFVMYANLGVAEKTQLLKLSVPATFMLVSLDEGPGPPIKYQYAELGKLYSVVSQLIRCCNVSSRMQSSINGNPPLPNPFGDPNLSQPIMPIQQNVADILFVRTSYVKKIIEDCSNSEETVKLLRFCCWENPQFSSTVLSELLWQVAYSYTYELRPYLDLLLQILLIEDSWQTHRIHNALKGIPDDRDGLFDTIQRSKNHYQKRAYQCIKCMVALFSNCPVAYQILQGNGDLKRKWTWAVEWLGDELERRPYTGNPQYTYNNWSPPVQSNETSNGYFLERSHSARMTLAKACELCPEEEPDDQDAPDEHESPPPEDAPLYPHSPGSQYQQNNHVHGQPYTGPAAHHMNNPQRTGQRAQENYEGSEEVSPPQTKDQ
Sequence of USP54 (Q70EL1 whole entry): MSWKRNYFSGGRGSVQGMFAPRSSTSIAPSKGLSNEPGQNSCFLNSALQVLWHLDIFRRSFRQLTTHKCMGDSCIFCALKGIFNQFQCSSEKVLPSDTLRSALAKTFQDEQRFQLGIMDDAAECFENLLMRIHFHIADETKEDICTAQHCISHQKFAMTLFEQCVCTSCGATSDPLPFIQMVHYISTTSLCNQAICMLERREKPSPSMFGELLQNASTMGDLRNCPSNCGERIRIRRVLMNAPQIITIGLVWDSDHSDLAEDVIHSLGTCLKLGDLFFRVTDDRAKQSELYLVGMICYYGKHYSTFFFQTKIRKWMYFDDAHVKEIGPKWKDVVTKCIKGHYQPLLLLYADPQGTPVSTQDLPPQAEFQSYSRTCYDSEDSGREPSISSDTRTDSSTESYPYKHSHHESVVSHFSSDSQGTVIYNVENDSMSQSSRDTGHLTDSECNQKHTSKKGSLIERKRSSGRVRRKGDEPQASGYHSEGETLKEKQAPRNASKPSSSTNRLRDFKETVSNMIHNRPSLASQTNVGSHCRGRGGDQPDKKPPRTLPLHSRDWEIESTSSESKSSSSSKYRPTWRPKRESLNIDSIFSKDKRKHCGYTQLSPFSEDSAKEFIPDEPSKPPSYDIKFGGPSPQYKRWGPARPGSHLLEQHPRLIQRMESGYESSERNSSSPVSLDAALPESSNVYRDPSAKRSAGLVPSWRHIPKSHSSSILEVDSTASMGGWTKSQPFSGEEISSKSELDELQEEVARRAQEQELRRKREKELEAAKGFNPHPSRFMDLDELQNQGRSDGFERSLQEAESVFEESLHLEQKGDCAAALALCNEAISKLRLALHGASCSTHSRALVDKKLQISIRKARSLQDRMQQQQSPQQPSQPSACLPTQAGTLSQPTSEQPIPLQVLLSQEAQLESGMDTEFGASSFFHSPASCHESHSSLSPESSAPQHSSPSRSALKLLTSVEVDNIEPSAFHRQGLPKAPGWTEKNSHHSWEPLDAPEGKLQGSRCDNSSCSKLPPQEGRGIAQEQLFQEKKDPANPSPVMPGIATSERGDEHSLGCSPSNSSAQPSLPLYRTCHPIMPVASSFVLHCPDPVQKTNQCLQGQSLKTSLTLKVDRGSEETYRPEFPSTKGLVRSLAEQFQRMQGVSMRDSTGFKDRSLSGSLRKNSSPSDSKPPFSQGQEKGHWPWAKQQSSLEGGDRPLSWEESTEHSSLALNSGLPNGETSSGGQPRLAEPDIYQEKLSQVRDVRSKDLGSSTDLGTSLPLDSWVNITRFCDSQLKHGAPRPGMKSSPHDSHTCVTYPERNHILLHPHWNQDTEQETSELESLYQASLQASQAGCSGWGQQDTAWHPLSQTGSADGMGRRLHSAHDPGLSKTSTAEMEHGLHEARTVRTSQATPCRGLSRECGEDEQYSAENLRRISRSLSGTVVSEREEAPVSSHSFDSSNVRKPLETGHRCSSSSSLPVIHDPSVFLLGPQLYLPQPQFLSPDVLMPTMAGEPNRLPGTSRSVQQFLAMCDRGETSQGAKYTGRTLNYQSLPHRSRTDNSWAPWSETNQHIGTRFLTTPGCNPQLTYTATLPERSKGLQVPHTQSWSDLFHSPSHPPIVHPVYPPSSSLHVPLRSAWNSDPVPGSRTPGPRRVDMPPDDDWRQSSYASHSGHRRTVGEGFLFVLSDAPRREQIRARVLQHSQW
Sequence of USP46 (P62068 whole entry): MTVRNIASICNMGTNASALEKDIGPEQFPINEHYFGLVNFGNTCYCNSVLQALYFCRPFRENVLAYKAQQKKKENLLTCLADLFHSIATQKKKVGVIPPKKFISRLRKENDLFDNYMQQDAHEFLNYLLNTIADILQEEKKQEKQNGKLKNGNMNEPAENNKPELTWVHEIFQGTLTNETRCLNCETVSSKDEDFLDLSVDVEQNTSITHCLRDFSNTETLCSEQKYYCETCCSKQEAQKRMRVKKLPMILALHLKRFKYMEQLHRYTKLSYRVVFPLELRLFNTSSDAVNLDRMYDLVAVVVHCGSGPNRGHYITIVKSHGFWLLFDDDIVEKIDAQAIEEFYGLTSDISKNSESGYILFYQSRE
Sequence of UniProt O00487 (O00487 whole entry): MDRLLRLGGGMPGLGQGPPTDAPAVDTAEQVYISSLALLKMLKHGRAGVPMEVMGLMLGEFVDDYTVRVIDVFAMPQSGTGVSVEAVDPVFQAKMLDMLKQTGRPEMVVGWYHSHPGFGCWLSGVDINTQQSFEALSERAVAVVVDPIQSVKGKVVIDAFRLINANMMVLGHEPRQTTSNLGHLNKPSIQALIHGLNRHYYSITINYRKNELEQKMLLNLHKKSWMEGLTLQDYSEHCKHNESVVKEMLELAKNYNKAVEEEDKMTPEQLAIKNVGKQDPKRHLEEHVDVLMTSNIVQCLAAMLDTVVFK

O=C(CCl)N1CCCC1c1ccsc1 (stereo not given)
inactive: USP42 -0.371 | USP46 -0.105 | USP47 -0.389 | USP48 -0.959 | USP5 0.45 | USP54 0.559 | USP7 -0.795 | USP8 -0.441 | USP9X -0.231 | UniProt O00487 -0.138

O=C(CCl)NCc1ccc2c(c1)OCO2
inactive: USP42 0.271 | USP46 0.12 | USP47 0.0619 | USP48 -0.33 | USP5 0.376 | USP54 0.581 | USP7 -0.297 | USP8 -0.155 | USP9X -0.147 | UniProt O00487 -0.108

CNC(=O)C1(NC(=O)CCl)CCCCC1
inactive: USP42 -0.202 | USP46 0.0346 | USP47 0.28 | USP48 -0.00183 | USP5 0.148 | USP54 0.521 | USP7 -0.0838 | USP8 -0.173 | USP9X -0.228 | UniProt O00487 0.0455

Cc1cc(CC(C)NC(=O)CCl)n[nH]1 (stereo not given)
inactive: USP42 -0.515 | USP46 -0.086 | USP47 0.219 | USP48 -0.0294 | USP5 -0.0909 | USP54 -0.195 | USP7 -0.0248 | USP8 -0.57 | USP9X -0.345 | UniProt O00487 -0.0204
